Several values for one entry are separate records, joined by “and”; a condition that tells them apart may be missing. Identical values can stand only once. In all, about 6,400 compounds went through this assay and about 610 (9.5%) were called active. The sample holds actives, similar compounds and a random draw of the others, so the mix is not that of the screen. Rule as the data show it: active = activity change below about -70%; inconclusive = no clear call, values can overlap the other calls; inactive = above that. Some compounds were tested as several samples or in several runs, with calls that do not always agree.

The assay in a line: Toxoplasma gondii ME49Luc growth in HeLa cells, luciferase, no IFN-y, primary screen (AID 1259421). Conditions: T. gondii ME49Luc in HeLa, 72 h, stronger effect = lower value, concentration not given here.
Take `CC[C@@]1(C2O[C@@H](C3O[C@@](O)(CO)[C@H](C)C[C@@H]3C)C[C@@H]2C)CC[C@H]([C@]2(C)CC[C@]3(C[C@H](O)[C@@H](C)[C@@H]([C@@H](C)[C@@H](OC)[C@H](C)C(=O)O)O3)O2)O1` (stereo partly specified): the activity change, negative = inhibition is -80.3% (active). For `CC(C)(C)c1nc(-c2cccc(NS(=O)(=O)c3c(F)cccc3F)c2F)c(-c2ccnc(N)n2)s1`, the activity change, negative = inhibition was -88.1% (active).

Consider `CCOC(=O)C1=CC2(CC)CCCN3CCc4c(n1c1ccccc41)C32` (stereo unspecified), for which the activity change, negative = inhibition was 23.3% (inactive).

Take `Cc1ccc(/C(=C\CN2CCCC2)c2ccccn2)cc1`: the activity change, negative = inhibition is 0.786% (inactive) and 2.04% (inactive). In the case of `Cc1cc(Nc2cc(CN3CCOCC3)c3nc(C)c(Cc4ccc(Cl)cc4F)n3n2)n[nH]1`, the activity change, negative = inhibition was -76.1% (active). With `COc1ccc2cccc(N3CCN(CCNC(=O)c4ccc(F)cc4)CC3)c2c1` the figure was 40.8% (inactive) and 23.4% (inactive). The value for `O=c1cc(O)c(Cl)c[nH]1` was 4.32% (inactive); that for `CC(C)C[C@H](N[C@@H](Cc1cncn1Cc1cc(Cl)cc(Cl)c1)C(=O)O)C(=O)O` was 6.67% (inactive). Regarding `CNc1cc(OC)c(C(=O)N[C@@H]2CCN(Cc3ccccc3)[C@@H]2C)cc1Cl` (racemic), the activity change, negative = inhibition is 26% (inactive). For the compound `CCCCOc1ccc(CC(=O)NO)cc1`, the activity change, negative = inhibition is -24.4% (inactive) and -36.9% (inactive).

On to `Cc1c(C)c2c(c(C)c1OC(=O)CCC(=O)O)CC[C@@](C)(CCC[C@H](C)CCC[C@H](C)CCCC(C)C)O2`, for which the activity change, negative = inhibition is 19.4% (inactive). Consider `CC1(O)CC(c2nc(-c3ccc4ccc(-c5ccccc5)nc4c3)c3c(N)nccn23)C1` (stereo unspecified), for which the activity change, negative = inhibition was -27.9% (inactive). The value for `C[C@]12CC[C@@H]3c4ccc(O)cc4CC[C@H]3[C@@H]1C[C@@H](O)[C@@H]2O` was -0.302% (inactive).

`CC(NC(=O)CCc1nc2ccccc2c(=O)[nH]1)c1ccccc1` (stereo unspecified): the activity change, negative = inhibition was 4.68% (inactive).

In the case of `CCC(CC)CC1(C(=O)Nc2ccccc2SC(=O)C(C)C)CCCCC1`, the activity change, negative = inhibition was -68.8% (inactive). Turning to `[2H]C([2H])([2H])C(O)(CCO[C@@H](C)[C@H]1CC[C@H]2/C(=C/C=C3/C[C@@H](O)C[C@H](O)C3=C)CCC[C@]12C)C([2H])([2H])[2H]`, the activity change, negative = inhibition is 0.514% (inactive). The value for `C[C@H]1[C@H](C)CC[C@]2(C(=O)O)CC[C@]3(C)C(=CC[C@@H]4[C@@]5(C)C[C@@H](O)[C@H](O)[C@@](C)(CO)[C@@H]5CC[C@]43C)[C@H]12` was -67.1% (inactive) and -6.04% (inactive); that for `CC(=O)OCC(=O)[C@@]12OC(C)(C)O[C@@H]1CC1C3C[C@H](F)C4=CC(=O)C=C[C@]4(C)[C@@]3(F)[C@@H](O)C[C@@]12C` (stereo partly specified) was 8.91% (inactive) and 0.0222% (inactive); that for `CC/C=C\C/C=C\C/C=C\C/C=C\C/C=C\CCCC(=O)O` was 2.92% (inactive). The value for `COC(=O)[C@@]12OC[C@]34[C@H]([C@@H](O)[C@@H]1O)[C@@]1(C)CC(=O)C(=O)C(C)[C@@H]1C[C@H]3OC(=O)[C@H](OC(=O)/C=C(\C)C(C)C)[C@@H]24` (stereo partly specified) was -83.7% (active); that for `COc1cc(OC)c2c(=O)c(OC)c(-c3ccccc3)oc2c1` was 43.5% (inactive). The value for `CC1(C)C(=O)C=C[C@@]2(C)C1CC(=O)[C@]1(C)C2CC[C@@]2(C)[C@H](c3ccoc3)OC(=O)[C@H]3O[C@]321` (stereo partly specified) was 30.3% (inactive); that for `CC(C)c1ccc2c(c1)CCC1[C@](C)(CN)CCC[C@]21C` (stereo partly specified) was 3.16% (inactive); that for `c1ccc(-c2cc3ccccc3[nH]2)cc1` was 106% (inactive).

Consider `NC(=O)NCCCC(N)C(=O)O` (stereo unspecified), for which the activity change, negative = inhibition is 15% (inactive).

For `O=C(NC(Cc1c[nH]c2ccccc12)C(=O)O)c1ccc(Cl)cc1` (stereo unspecified), the activity change, negative = inhibition is 4.2% (inactive). With `COc1cc2c(cc1OC)C(C(C(=O)N(CCc1ccc(OC)c(OC)c1OC)CCc1ccc(OC)c(OC)c1OC)c1ccccc1)=NCC2` (stereo unspecified) the figure was 23.5% (inactive); with `Oc1ccc(Nc2nc(-c3ccc(Cl)cc3)cs2)cc1`, 28.7% (inactive). With `CN1CC(=O)N/C1=N/C(=O)Nc1cccc(Cl)c1` the figure was 32.6% (inactive) and 26.4% (inactive); with `Brc1cc2c(cc1[C@H]1Nc3ccccc3[C@H]3C=CC[C@H]31)OCO2` (racemic), 11.8% (inactive). With `CC(=O)O[C@]1(C(C)=O)CCC2C3C=C(C)C4=CC(=O)CCC4(C)C3CCC21C` (stereo partly specified) the figure was 4.78% (inactive) and -4.91% (inactive); with `COc1cc([C@@H]2[C@H]3CO[C@@]4(O)C(=O)[C@@H]2C=C([C@H]2Oc5cc(O)cc(O)c5C(=O)[C@@H]2O)[C@@H]34)ccc1O`, -0.383% (inactive); with `COc1c(O)cc2c(c1O)[C@H]1O[C@H](CO)[C@@H](O)[C@H](O)[C@@H]1OC2=O`, -5.41% (inactive). Take `C#C[C@]1(O)CCC2C3CCc4cc(OC)ccc4C3CC[C@@]21C` (stereo partly specified): the activity change, negative = inhibition is 7.57% (inactive).

Regarding `CCCCCCCCCCCCCCCC(=O)OC1C(SC)OC(C(NC(=O)C2CC(CCC)CN2C)C(C)Cl)C(O)C1O` (stereo unspecified), the activity change, negative = inhibition is -9.26% (inactive).

With `COC(=O)C[C@H]1C(C)(C)C(=O)[C@@H]2CC3C4=CC(=O)O[C@@H](c5ccoc5)[C@]4(C)CCC3[C@@]1(C)C2=O` (stereo partly specified), the activity change, negative = inhibition was 6.27% (inactive). The value for `O=C(Nc1cc(C(F)(F)F)cc(C(F)(F)F)c1)c1cc(Cl)ccc1O` was -83.9% (active).

With `C[C@@H]1C(=O)O[C@H]2[C@H](O)C34[C@H]5C[C@@H](C(C)(C)C)[C@]36[C@@H](OC(=O)[C@@H]6O)O[C@]4(C(=O)O5)[C@@]12O` (stereo partly specified), the activity change, negative = inhibition is 5.38% (inactive). `O=c1[nH]c(=O)c2ccccc2o1`: the activity change, negative = inhibition is 7.04% (inactive) and -95.9% (active). With `Cc1ccc2c(Br)cc(Br)c(OC(=O)c3ccccc3)c2n1` the figure was -89.9% (active). The value for `Fc1ccc(C2CCNCC2COc2ccc3c(c2)OCO3)cc1` (stereo unspecified) was 28.3% (inactive); that for `O=C(Nc1cccnn1)N1CCC(=Cc2cccc(Oc3ccc(C(F)(F)F)cn3)c2)CC1` was -18.9% (inactive). Consider `OC[C@H]1NC[C@@H](O)[C@@H](O)[C@@H]1O`, for which the activity change, negative = inhibition is 13.1% (inactive). On to `OCCN1CCN(CC/C=C2/c3ccccc3Sc3ccc(C(F)(F)F)cc32)CC1`, for which the activity change, negative = inhibition is -74.2% (active). With `CC(=O)[C@@]12O[C@](C)(c3ccccc3)O[C@@H]1CC1C3CCC4=CC(=O)CC[C@]4(C)C3CC[C@@]12C` (stereo partly specified) the figure was -11.3% (inactive). With `Nc1nc(-c2ccc(Cl)c(Cl)c2)c(-c2ccncc2)s1` the figure was -9.5% (inactive).
